# Data: PubChem BioAssay (EPA / NIEHS)
# Values joined by “and” are separate entries in the source; they are usually repeats but may differ in a detail not shown here. Equal entries are not always repeated. Records with an inconclusive call do not appear. A structure can be active in one record and inactive in another. Active and inactive are the calls of the source. Rule for the calls: active = hit-call score of the fitted dose curve at least 0.9, where 1 is the maximum; inconclusive = response in the unintended direction; inactive = score below 0.9.
# How the values were obtained:
# [1] = molecular target: Mitogen-activated protein kinase 3 (Homo sapiens) (UniProt P27361); assay: NVS_ENZ_hMAPK3: NovaScreen (NVS) Enzymatic Assay for human Mitogen-Activated Protein Kinase 3 (MAPK 3) (AID 2283177)
# Method in brief: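 Chemicals were first tested in duplicate at 25 uM, with hits re-run as concentration series (max 50 uM). Recombinant enzyme activity, measured 1 h post-dose in a cell-free format, was read by fluorescence/mobility shift relative to DMSO.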
# [2] = molecular target: Collagenase 3 (Homo sapiens) (UniProt P45452); assay: NVS_ENZ_hMMP13: NovaScreen (NVS) Enzymatic Assay for human Matrix Metalloproteinase-13 (MMP13) (AID 2283182)
# Method in brief: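 Recombinant MMP13 cleaving fluorescent substrate, cell-free, measured 1 h after dosing. Primary duplicate screen at 25 uM; actives tested in concentration-response up to 50 uM; loss of signal relative to DMSO.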
# [3] = molecular target: human Matrix Metalloproteinase-7 (MMP7), MMP7 (gene 4316) (UniProt P09237); assay: NVS_ENZ_hMMP7: NovaScreen (NVS) Enzymatic Assay for human Matrix Metalloproteinase-7 (MMP7) (AID 2283183)
# Chain of human Matrix Metalloproteinase-7 (MMP7), MMP7 (gene 4316) (P09237 whole entry, looked up): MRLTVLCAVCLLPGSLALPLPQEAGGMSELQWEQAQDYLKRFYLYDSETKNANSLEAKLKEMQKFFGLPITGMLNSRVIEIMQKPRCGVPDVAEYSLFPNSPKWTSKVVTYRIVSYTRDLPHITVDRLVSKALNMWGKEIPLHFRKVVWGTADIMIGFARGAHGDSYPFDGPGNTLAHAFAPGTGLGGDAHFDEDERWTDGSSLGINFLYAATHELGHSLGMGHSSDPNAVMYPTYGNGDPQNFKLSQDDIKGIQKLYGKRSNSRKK
# Method in brief: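 Compounds first tested at 25 uM in duplicate, then at up to 50 uM in concentration series if active. Protease activity measured by fluorescence intensity 1 h after dosing, with fitting relative to DMSO.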
# [4] = molecular target: human Matrix Metalloproteinase-9 (MMP9), MMP9 (gene 4318) (UniProt P14780); assay: NVS_ENZ_hMMP9: NovaScreen (NVS) Enzymatic Assay for human Matrix Metalloproteinase-9 (MMP9) (AID 2283190);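 note: cell-free recombinant MMP9 protease activity read by fluorescent substrate signal; active means inhibition seen as loss of fluorescence signal versus DMSO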
# Method in brief: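 Extracted enzyme, fluorescent substrate, 1 h post-dose read. Single conc 25 uM in duplicate, then concentration series for actives. Activity = signal loss relative to DMSO negative control.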
# [5] = molecular target: human Phosphoinositide 3-kinase alpha (PI3Ka), PIK3CA (gene 5290) (UniProt P42336); assay: NVS_ENZ_hPI3Ka: NovaScreen (NVS) Enzymatic Assay for human Phosphoinositide 3-kinase alpha (PI3Ka) (AID 2283196)
# Chain of human Phosphoinositide 3-kinase alpha (PI3Ka), PIK3CA (gene 5290) (P42336 whole entry, looked up): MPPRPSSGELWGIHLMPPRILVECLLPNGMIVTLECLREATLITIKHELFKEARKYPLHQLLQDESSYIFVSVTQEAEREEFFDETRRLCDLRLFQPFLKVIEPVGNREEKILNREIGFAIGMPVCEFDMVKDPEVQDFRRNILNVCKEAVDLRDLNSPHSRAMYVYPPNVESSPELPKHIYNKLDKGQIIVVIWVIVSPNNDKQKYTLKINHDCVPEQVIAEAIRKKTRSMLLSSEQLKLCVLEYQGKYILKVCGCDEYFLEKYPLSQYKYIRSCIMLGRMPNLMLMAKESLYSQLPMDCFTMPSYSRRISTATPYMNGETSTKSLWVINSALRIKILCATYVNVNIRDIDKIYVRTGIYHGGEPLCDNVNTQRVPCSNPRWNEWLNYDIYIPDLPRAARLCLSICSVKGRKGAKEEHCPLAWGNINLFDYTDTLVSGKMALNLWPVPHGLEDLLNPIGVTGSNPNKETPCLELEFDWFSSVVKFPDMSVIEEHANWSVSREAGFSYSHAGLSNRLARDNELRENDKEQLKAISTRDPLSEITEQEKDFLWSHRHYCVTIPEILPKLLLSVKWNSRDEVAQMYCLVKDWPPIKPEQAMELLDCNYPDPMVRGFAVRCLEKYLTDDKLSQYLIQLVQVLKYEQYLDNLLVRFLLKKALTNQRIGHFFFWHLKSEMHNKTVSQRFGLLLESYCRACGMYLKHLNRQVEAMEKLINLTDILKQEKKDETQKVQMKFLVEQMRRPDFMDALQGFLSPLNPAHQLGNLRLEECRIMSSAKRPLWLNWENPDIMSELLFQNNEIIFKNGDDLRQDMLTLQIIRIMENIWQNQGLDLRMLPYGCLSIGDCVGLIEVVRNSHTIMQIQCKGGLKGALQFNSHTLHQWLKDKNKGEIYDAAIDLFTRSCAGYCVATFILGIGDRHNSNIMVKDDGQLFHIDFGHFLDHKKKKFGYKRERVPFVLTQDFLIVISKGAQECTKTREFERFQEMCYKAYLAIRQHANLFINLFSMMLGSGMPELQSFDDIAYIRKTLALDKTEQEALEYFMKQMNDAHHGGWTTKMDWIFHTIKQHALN
# Method in brief: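 Fluorescence/mobility-shift readout of substrate conversion by recombinant enzyme, 1 h post-dosing. Primary screen in duplicate at 25 uM; actives (e.g. ≥30% inhibition) retested in singleton concentration-response, top concentration 50 uM.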
# [6] = molecular target: Glycogen synthase kinase-3 beta (Homo sapiens) (UniProt P49841); assay: NVS_ENZ_hGSK3b: NovaScreen (NVS) Enzymatic Assay for human Glycogen Synthase Kinase-3 beta (GSK3b) (AID 2283165)
# Method in brief: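 Recombinant enzyme with specific fluorescent substrate, 1 h, product separated by electrophoretic mobility shift. Primary duplicate screen at 25 uM; actives (e.g. 30% inhibition) followed in singleton concentration-response to 50 uM. Signal loss fitted versus DMSO.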
# [7] = molecular target: human c-Jun N-terminal Kinases (JNK2), MAPK9 (gene 5601) (UniProt P45984); assay: NVS_ENZ_hJNK2: NovaScreen (NVS) Enzymatic Assay for human c-Jun N-terminal Kinases (JNK2) (AID 2283171)
# Chain of human c-Jun N-terminal Kinases (JNK2), MAPK9 (gene 5601) (P45984 whole entry, looked up): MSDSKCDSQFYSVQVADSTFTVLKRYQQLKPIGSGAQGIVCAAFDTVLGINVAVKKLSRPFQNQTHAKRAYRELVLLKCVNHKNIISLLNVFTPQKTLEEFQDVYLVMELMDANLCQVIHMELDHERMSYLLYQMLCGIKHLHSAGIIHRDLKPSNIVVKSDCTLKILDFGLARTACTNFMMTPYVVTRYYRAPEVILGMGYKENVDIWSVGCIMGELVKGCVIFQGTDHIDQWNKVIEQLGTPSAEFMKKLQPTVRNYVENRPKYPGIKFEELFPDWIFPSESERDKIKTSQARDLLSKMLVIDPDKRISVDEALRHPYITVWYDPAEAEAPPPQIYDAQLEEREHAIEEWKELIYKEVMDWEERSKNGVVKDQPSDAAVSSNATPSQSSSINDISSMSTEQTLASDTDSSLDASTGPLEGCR
# Method in brief: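 Chemicals first tested in duplicate at 25 uM, then in singleton concentration series up to 50 uM, against extracted JNK2 enzyme. Activity loss read by fluorescence with mobility-shift separation 1 h post-dose; DMSO baseline.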
# [8] = molecular target: human MAP Kinase-Activated Protein Kinase 2 (MAPKAPK2), MAPKAPK2 (gene 9261) (UniProt P49137); assay: NVS_ENZ_hMAPKAPK2: NovaScreen (NVS) Enzymatic Assay for human MAP Kinase-Activated Protein Kinase 2 (MAPKAPK2) (AID 2283178)
# Chain of human MAP Kinase-Activated Protein Kinase 2 (MAPKAPK2), MAPKAPK2 (gene 9261) (P49137 whole entry, looked up): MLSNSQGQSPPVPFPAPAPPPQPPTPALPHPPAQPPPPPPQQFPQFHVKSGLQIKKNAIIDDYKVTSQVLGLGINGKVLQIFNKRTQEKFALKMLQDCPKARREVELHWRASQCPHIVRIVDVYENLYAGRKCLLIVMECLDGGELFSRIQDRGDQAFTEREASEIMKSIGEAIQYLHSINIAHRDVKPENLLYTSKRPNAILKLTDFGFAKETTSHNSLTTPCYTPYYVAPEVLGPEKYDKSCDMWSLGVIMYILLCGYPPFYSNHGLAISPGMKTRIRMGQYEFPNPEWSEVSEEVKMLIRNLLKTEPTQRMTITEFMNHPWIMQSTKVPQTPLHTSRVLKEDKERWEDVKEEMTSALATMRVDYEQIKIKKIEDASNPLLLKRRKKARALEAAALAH
# Method in brief: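 Chemicals screened in duplicate at 25 uM, then to 50 uM top concentration in concentration-response, against recombinant human MAPKAPK2; substrate conversion read 1 hr post-dosing by fluorescence after electrophoretic mobility-shift separation, loss-of-signal relative to DMSO.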
# [9] = molecular target: human Matrix Metalloproteinase-2 (MMP2), MMP2 (gene 4313) (UniProt P08253); assay: NVS_ENZ_hMMP2: NovaScreen (NVS) Enzymatic Assay for human Matrix Metalloproteinase-2 (MMP2) (AID 2283184)
# Method in brief: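 Compounds first screened in duplicate at a single 25 uM, with actives followed up in concentration series. Recombinant human MMP2 cleaves a fluorogenic substrate; fluorescence taken at 1 h, inhibition fitted relative to DMSO.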
# [10] = molecular target: human Matrix Metalloproteinase-3 (MMP3), MMP3 (gene 4314) (UniProt P08254); assay: NVS_ENZ_hMMP3: NovaScreen (NVS) Enzymatic Assay for human Matrix Metalloproteinase-3 (MMP3) (AID 2283185)
# Chain of human Matrix Metalloproteinase-3 (MMP3), MMP3 (gene 4314) (P08254 whole entry, looked up): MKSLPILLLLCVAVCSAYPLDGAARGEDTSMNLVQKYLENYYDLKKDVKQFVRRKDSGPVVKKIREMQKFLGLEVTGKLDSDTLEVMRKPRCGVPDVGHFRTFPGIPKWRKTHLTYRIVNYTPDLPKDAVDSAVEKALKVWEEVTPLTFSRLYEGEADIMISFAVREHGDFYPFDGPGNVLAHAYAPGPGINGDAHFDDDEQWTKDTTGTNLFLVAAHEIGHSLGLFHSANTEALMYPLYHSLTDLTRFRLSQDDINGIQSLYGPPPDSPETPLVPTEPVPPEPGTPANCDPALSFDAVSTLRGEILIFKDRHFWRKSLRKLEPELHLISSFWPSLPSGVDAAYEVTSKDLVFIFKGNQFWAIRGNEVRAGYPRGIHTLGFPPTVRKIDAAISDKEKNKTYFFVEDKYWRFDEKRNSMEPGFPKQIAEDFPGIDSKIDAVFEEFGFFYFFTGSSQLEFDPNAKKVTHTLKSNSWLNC
# Method in brief: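 Fluorescent substrate turnover by recombinant MMP3 read after 1 h, signal loss scored against DMSO. Compounds first run in duplicate at 25 uM single dose, then actives confirmed by concentration series.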
# [11] = molecular target: human Mitogen- and Stress-activated Protein Kinase-1 (Msk1), RPS6KA5 (gene 9252) (UniProt O75582); assay: NVS_ENZ_hMsk1: NovaScreen (NVS) Enzymatic Assay for human Mitogen- and Stress-activated Protein Kinase-1 (Msk1) (AID 2283187)
# Chain of human Mitogen- and Stress-activated Protein Kinase-1 (Msk1), RPS6KA5 (gene 9252) (O75582 whole entry, looked up): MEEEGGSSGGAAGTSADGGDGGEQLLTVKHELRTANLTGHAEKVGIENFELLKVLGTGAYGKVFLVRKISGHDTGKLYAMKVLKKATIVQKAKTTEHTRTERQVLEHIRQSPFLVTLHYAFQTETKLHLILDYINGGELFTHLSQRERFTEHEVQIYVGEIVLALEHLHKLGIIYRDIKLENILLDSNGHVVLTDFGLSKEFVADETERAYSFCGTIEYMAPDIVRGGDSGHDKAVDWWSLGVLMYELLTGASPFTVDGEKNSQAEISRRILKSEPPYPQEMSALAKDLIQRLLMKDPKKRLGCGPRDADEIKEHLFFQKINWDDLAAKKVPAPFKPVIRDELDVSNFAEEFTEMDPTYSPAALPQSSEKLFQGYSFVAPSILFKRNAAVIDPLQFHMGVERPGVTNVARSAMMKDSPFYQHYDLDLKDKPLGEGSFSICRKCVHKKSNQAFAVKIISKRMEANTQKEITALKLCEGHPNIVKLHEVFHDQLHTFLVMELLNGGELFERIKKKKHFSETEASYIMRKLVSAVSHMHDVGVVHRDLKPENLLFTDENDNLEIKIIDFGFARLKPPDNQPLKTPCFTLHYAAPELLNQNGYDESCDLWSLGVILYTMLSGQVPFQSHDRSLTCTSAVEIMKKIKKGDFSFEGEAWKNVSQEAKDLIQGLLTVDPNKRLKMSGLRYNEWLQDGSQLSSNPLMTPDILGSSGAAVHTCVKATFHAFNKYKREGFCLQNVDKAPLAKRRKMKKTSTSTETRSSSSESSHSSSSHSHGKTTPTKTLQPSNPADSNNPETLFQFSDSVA
# Method in brief: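 Chemicals first run in duplicate at 25 uM, with actives followed up in singleton concentration series to 50 uM maximum. Enzyme activity came from substrate/product mobility-shift separation with fluorescence detection after 1 h incubation of the recombinant protein.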
# [12] = molecular target: human Phosphodiesterase 4A1 (PDE4A1), PDE4A (gene 5141) (UniProt P27815); assay: NVS_ENZ_hPDE4A1: NovaScreen (NVS) Enzymatic Assay for human Phosphodiesterase 4A1 (PDE4A1) (AID 2283191)
# Method in brief: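 Fluorescent substrate turnover by recombinant PDE4A1 read after 1 h by mobility-shift separation. Primary duplicate screen at 25 uM; hits retested in concentration series with a 50 uM maximum, relative to DMSO.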
# [13] = molecular target: human Phosphodiesterase 5 (PDE5), PDE5A (gene 8654) (UniProt O76074); assay: NVS_ENZ_hPDE5: NovaScreen (NVS) Enzymatic Assay for human Phosphodiesterase 5 (PDE5) (AID 2283194)
# Method in brief: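 Screening began in duplicate at 25 uM, with actives taken into concentration-response. Enzyme activity of recombinant PDE5 toward its substrate was measured at 1 h by fluorescence mobility-shift detection, relative to DMSO controls.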
# [14] = molecular target: human Phosphodiesterase 10 (PDE10), PDE10A (gene 10846) (UniProt Q9Y233); assay: NVS_ENZ_hPDE10: NovaScreen (NVS) Enzymatic Assay for human Phosphodiesterase 10 (PDE10) (AID 2283195)
# Method in brief: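 Fluorescence readout after mobility-shift separation of substrate and product, 1 h reaction with recombinant human enzyme. Single-concentration duplicates at 25 uM, then concentration-response up to 50 uM for chemicals reaching threshold; DMSO baseline.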
# [15] = molecular target: Histone deacetylase 3 (Homo sapiens) (UniProt O15379); assay: NVS_ENZ_hHDAC3: NovaScreen (NVS) Enzymatic Assay for human Histone Deacetylase 3 (HDAC3) (AID 2283163)
# Chain of Histone deacetylase 3 (Homo sapiens) (O15379 whole entry, looked up): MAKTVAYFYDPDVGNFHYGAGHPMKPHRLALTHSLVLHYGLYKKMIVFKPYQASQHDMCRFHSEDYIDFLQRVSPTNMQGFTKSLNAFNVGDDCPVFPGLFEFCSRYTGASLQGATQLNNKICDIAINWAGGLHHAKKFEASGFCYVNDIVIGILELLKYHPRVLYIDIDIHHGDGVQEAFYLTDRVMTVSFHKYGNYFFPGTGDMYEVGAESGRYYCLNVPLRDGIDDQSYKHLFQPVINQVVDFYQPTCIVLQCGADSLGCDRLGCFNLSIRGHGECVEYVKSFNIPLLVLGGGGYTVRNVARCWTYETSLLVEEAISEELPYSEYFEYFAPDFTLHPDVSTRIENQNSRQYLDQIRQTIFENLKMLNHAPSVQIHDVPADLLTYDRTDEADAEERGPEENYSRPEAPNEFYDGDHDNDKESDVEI
# Method in brief: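 Cell-free enzyme format: loss of fluorescent product after mobility-shift separation, 1 h incubation, recombinant human HDAC3. Single 25 uM duplicate screen first, then concentration series to a 50 uM top for hits; DMSO as baseline.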
# [16] = molecular target: human Janus Kinase 2 (Jak2), JAK2 (gene 3717) (UniProt O60674); assay: NVS_ENZ_hJak2: NovaScreen (NVS) Enzymatic Assay for human Janus Kinase 2 (Jak2) (AID 2283169)
# Chain of human Janus Kinase 2 (Jak2), JAK2 (gene 3717) (O60674 whole entry, looked up): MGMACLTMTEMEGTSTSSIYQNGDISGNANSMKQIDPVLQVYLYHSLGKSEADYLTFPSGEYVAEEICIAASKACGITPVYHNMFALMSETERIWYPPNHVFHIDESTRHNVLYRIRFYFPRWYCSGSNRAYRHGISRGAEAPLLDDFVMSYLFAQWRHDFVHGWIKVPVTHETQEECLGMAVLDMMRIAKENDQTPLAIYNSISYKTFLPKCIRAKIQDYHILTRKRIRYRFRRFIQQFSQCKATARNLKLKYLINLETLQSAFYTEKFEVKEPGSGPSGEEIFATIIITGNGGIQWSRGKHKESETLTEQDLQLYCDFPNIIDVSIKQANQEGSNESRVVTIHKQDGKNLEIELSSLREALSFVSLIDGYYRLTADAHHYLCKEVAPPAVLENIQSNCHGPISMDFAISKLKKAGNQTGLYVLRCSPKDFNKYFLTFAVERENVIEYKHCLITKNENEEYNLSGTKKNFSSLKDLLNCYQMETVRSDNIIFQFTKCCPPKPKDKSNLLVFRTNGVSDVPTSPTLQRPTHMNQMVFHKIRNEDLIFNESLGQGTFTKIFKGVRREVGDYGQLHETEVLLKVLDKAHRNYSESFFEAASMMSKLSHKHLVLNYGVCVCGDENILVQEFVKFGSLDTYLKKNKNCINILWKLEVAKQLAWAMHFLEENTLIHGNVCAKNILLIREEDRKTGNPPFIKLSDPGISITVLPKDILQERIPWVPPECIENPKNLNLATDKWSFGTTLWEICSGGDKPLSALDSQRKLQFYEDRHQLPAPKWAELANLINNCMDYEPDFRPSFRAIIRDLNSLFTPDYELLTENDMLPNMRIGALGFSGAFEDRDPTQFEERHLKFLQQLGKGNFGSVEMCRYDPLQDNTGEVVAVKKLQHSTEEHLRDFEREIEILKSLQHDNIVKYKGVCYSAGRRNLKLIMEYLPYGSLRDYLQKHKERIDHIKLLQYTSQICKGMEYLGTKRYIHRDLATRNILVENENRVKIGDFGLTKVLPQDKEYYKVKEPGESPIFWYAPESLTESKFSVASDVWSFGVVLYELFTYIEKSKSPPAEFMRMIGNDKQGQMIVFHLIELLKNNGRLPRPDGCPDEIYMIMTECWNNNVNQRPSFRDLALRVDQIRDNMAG
# Method in brief: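 Single-point duplicate screen at 25 uM, with hits run in concentration series to a 50 uM top dose. Substrate-product separation by mobility shift with fluorescence detection, 1 h post-dosing; DMSO baseline.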
# [17] = molecular target: human LYN Proto-Oncogene, Src family Tyrosine Kinase (LynA), LYN (gene 4067) (UniProt P07948); assay: NVS_ENZ_hLynA: NovaScreen (NVS) Enzymatic Assay for human LYN Proto-Oncogene, Src family Tyrosine Kinase (LynA) (AID 2283173)
# Method in brief: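 Recombinant kinase with fluorescent substrate; product separated from substrate by electrophoretic mobility shift and read 1 h after dosing. Duplicate screen at 25 uM, then concentration-response up to 50 uM; activity scored as signal loss against DMSO.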
# [18] = molecular target: cAMP-dependent protein kinase catalytic subunit alpha (Homo sapiens) (UniProt P17612); assay: NVS_ENZ_hPKA: NovaScreen (NVS) Enzymatic Assay for human Protein Kinase A (PKA) (AID 2283192)
# Method in brief: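 Cell-free kinase activity read by fluorescence after mobility-shift separation of substrate and product, 1 h post-dosing. Single-concentration duplicate screen (25 uM) preceded singleton concentration series (top 50 uM); loss of signal versus DMSO.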
# [19] = molecular target: human Insulin Receptor (InsR), INSR (gene 3643) (UniProt P06213); assay: NVS_ENZ_hInsR: NovaScreen (NVS) Enzymatic Assay for human Insulin Receptor (InsR) (AID 2283168)
# Method in brief: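 Cell-free enzyme assay read 1 h post-dose by fluorescence after substrate/product mobility-shift separation. Duplicate 25 uM primary screen, then singleton concentration-response up to 50 uM for compounds passing threshold; loss of signal vs DMSO.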
# [20] = molecular target: human Protein Phosphatase, Mg2+/Mn2+ Dependent 1A (PPM1A), PPM1A (gene 5494) (UniProt P35813); assay: NVS_ENZ_hPPM1A: NovaScreen (NVS) Enzymatic Assay for human Protein Phosphatase, Mg2+/Mn2+ Dependent 1A (PPM1A) (AID 2283198)
# Method in brief: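 Primary screen in duplicate at 25 uM, with actives then titrated to a maximum of 50 uM. Recombinant PPM1A dephosphorylation of fluorescent substrate measured at 1 h, with substrate and product separated by mobility shift; inhibition fitted against DMSO.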
compound,measurement,setting,value
Oc1ccc(C(c2ccc(O)cc2)C(Cl)(Cl)Cl)cc1,outcome,[1],inactive
same,outcome,[2],inactive
same,outcome,[3],inactive
same,outcome,[4],inactive
same,AC50,[5],29.1 µM (active)
O=C(O)C1(C(=O)Nc2ccc(Cl)cc2Cl)CC1,outcome,[6],inactive
same,AC50,[7],25 µM (active)
same,outcome,[8],inactive
same,AC50,[9],8.27 µM (active)
same,outcome,[10],inactive
same,outcome,[11],inactive
same,AC50,[12],24.2 µM (active)
same,AC50,[13],13 µM (active)
same,AC50,[14],34.9 µM (active)
COC(=O)c1ccc(CNS(C)(=O)=O)cc1S(=O)(=O)NC(=O)Nc1nc(OC)cc(OC)n1,outcome,[15],inactive
CCOC(=O)NCCOc1ccc(Oc2ccccc2)cc1,outcome,[3],inactive
c1ccc2[nH]c(-c3cscn3)nc2c1,outcome,[6],inactive
same,AC50,[16],2.27 µM (active)
same,AC50,[13],11.6 µM (active)
CCCCCOC(=O)COc1cc(N2C(=O)C3=C(CCCC3)C2=O)c(F)cc1Cl,outcome,[9],inactive
COC(=O)c1ccccc1C(=O)O,outcome,[17],inactive
CCOC(=O)C(C)Oc1ccc(Oc2nc3ccc(Cl)cc3o2)cc1 (configuration not stated),outcome,[2],inactive
CC1(C)C(C=C(Cl)Cl)C1C(=O)OCc1cccc(Oc2ccccc2)c1 (configuration not stated),outcome,[3],inactive
COCCO,outcome,[7],inactive
N[C@@H](Cc1cc(I)c(Oc2ccc(O)c(I)c2)c(I)c1)C(=O)O,AC50,[16],5.49 µM (active)
same,outcome,[8],inactive
same,AC50,[2],5.14 µM (active)
CC(=O)[C@H]1CC[C@H]2[C@@H]3CCC4=CC(=O)CC[C@]4(C)[C@H]3CC[C@]12C,outcome,[6],inactive
CC(=O)S[C@@H]1CC2=CC(=O)CC[C@]2(C)[C@H]2CC[C@@]3(C)[C@@H](CC[C@@]34CCC(=O)O4)[C@H]12,AC50,[14],14.4 µM (active)
CCCOC(=O)NCCCN(C)C,outcome,[10],inactive
CCC(C)OC(=O)N1CCCCC1CCO (configuration not stated),outcome,[14],inactive
S=C(S)NCCNC(=S)S.[Mn+2].[S-]C([S-])=NCCN=C([S-])[S-].[Zn+2],AC50,[15],10 µM (active) and 445 nM (active)
same,AC50,[6],1.08 µM (active) and 3.32 µM (active) and 678 nM (active)
same,AC50,[16],7.51 µM (active) and 40.2 µM (active)
same,outcome,[16],inactive
same,outcome,[7],inactive
same,AC50,[1],6.76 µM (active) and 25 µM (active)
same,AC50,[8],408 nM (active) and 399 nM (active)
same,AC50,[2],16.2 µM (active)
same,outcome,[2],inactive
same,AC50,[3],3.74 µM (active)
same,AC50,[10],10.8 µM (active)
same,AC50,[11],1.45 µM (active) and 9.58 µM (active)
same,AC50,[12],3.82 µM (active) and 3.7 µM (active) and 10.6 µM (active)
same,AC50,[18],20.5 µM (active)
same,AC50,[13],12.5 µM (active) and 14.2 µM (active)
same,outcome,[13],inactive
same,AC50,[14],2.41 µM (active) and 17.6 µM (active)
same,AC50,[5],6.63 µM (active) and 14.6 µM (active)
same,outcome,[5],inactive
CCSC(=O)N(CC(C)C)CC(C)C,outcome,[5],inactive
O=C(c1ccc(O)cc1O)c1ccc(O)cc1O,outcome,[15],inactive
same,AC50,[6],25 µM (active)
same,AC50,[19],19.3 µM (active)
same,AC50,[16],21 µM (active)
same,outcome,[17],inactive
same,AC50,[11],24.1 µM (active)
same,outcome,[18],inactive
same,AC50,[13],22 µM (active)
CCOC(=O)c1ccc(O)cc1,outcome,[13],inactive
same,outcome,[20],inactive
C[C@]12C[C@H](O)[C@H]3[C@@H](CCC4=CC(=O)CC[C@@]43C)[C@@H]1CC[C@@H]2C(=O)CO,outcome,[10],inactive
